According to PubChem BioAssay (NCI):
About 83,000 compounds went through this panel and 20% of them were active in at least one assay; those are over-represented in the sample as a whole.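 Cells were grown in 96-well plates and exposed to the test compound at a single concentration for 48 hours; results are reported as percent growth, with values below 10 considered active.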 Unmarked numbers belong to inactive results. Active and inactive are the calls of the source.

tested on: NCI-H522 lung; experiment: NCI-60 one-dose screen, 48 h (100 = growth as untreated, 0 = no growth, -100 = all killed); conditions: 10 µM unless noted

First: COc1ccc(C2Nc3ncnc(N)c3N=C3c4ccccc4C(=O)C32)cc1 (stereo not given)
Second: COc1ccc(C2Nc3nc(OC)n(C)c(=O)c3N=C3c4ccccc4C(=O)C32)cc1 (stereo not given)
The growth of the first is higher: 101% for the first, 94.8% for the second.

Going from `Nc1nc(N)c2c(n1)NC1(C=C(O)c3ccccc31)C1=C(N2)c2ccccc2C1=O` (stereo not given) to `Cn1c2c(c(=O)[nH]c1=O)NC1=C(C(=O)c3ccccc31)C1(C=C(O)c3ccccc31)N2` (stereo not given), the growth rises from 95.3% to 99.9%.

First: CCCCCCc1cc2cc(-c3nc4ccccc4[nH]3)c(=Nc3ccccc3C)oc2cc1O
Second: COC(=O)/C(=C\c1c(-c2ccccc2)[nH]c2ccccc12)S(C)(=O)=O
The growth of the first is lower: 14.3% for the first, 47.1% for the second.

First: OC(c1ccccc1)c1nnc(SCc2ccccc2)n1Cc1ccccc1 (stereo not given)
Second: N#C/C(=C\c1c(-c2ccccc2)[nH]c2ccccc12)C(=O)c1ccccc1
The growth of the first is higher: 86.6% for the first, 57.1% for the second.

First: CC(=O)O[C@@H]1/C=C/C(=O)N[C@@H](C)CCC/C=C/[C@@H]2CCC[C@H]21
Second: O=C1/C=C/[C@@H](O)[C@@H]2C[C@@H](O)C[C@H]2/C=C/CCCCO1
The growth of the first is higher: 37.9% for the first, 19.4% for the second.

First: CN1CCN(c2nc(Nc3ccc(O)cc3)nc3ccccc23)CC1
Second: Nc1nc(Nc2cccc(F)c2)nc2ccccc12
The growth of the first is lower: 37.5% for the first, 51.5% for the second.

Going from `FC(F)(F)c1cccc(Nc2nc(-c3ccccc3)nc3ncccc23)c1` to `O=C(CSc1ncccc1C(=O)O)Nc1ccc(Oc2ccccc2)cc1`, the growth rises from 72.8% to 105%.

First: Nc1ccc(C2c3ccccc3Oc3ccccc32)cc1
Second: N#CC(C#N)=Cc1c(-c2ccccc2)[nH]c2ccccc12
The growth of the first is higher: 89.4% for the first, 50.2% for the second.

First: CCCCc1ccc(NS(=O)(=O)c2cc3c4c(c2)CCN4C(=O)CC3)cc1
Second: CC(C)(C)c1ccc(C2CC(=O)C3=C(C2)Nc2ccccc2N(C(=O)c2ccccc2Cl)C3c2ccc(F)cc2)cc1 (stereo not given)
The growth of the first is lower: 13.9% for the first, 14.7% for the second.

Compared with `CCCC(c1nnnn1C1CCCCC1)N1CCN(C(=O)c2ccco2)CC1` (stereo not given), `CN(O)c1nc(N(C)O)nc(N2CCOCC2)n1` is lower in growth: 62.5% for the first, 31.4% for the second.

`O=CCCCC(O)C=O` (stereo not given) showed a growth of 107%.

`CCOC(=O)c1cnc2ccc(Cl)cc2c1NCCCN(C)C` was tested, and the growth was -17.5% (active).
For `COc1ccc(/C=C2\SC(=Nc3ccccc3)NC2=O)cc1`, the growth was -85.6% (active).
`CCOC(=O)c1cc2c(n1Cc1cc(OC)c(OC)c(OC)c1)-c1oncc1CCC2` was tested, and the growth was 5.14% (active).
In the case of `O=C(Nc1ccc(Cl)cc1)c1cc2ccccc2cc1OP(=O)(O)O`, the growth was 3.47% (active).
